Each structure is given as a SMILES string. Active and inactive are the calls of the source.

Assay [1] has as its system Human papillomavirus type 1a protein E7 (residues 44-93). Nature of the assay: HPV1a E7 fragment binders on microarrays, primary screen, biochemical, small-molecule microarray, residues 44-93, 635 nm fluorescence (AID 1108).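 Note: E7 fragment applied at 1 µg/mL in TBST for 1 h at 4 C; score combines spot fluorescence with its signal to noise ratio.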 To be noted: small-molecule microarray binding, fluorescence 635 nm; higher = more signal.
Assay [2] is described as follows: modulators of HCV replicon luciferase signal, primary screen, HCV replication inhibitor project, Huh7 cells, luciferase reporter (AID 1109).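 Note: huh7 hepatoma cells harbouring a luciferase neomycin HCV replicon reporter; luciferase luminescence as measure of HCV replicon replication; test concentration not given here.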 To be noted: 48 h, higher = more signal.
The target of assay [3] is Left-right determination factor 2 (Homo sapiens) (UniProt O00292). Nature of the assay: LEFTY2 binders on small-molecule microarrays, primary screen, biochemical, small-molecule microarray, 635 nm fluorescence scan (AID 1110). To be noted: LEFTY2 binding, higher = more signal.
Chain of Left-right determination factor 2 (Homo sapiens) (O00292 whole entry, looked up): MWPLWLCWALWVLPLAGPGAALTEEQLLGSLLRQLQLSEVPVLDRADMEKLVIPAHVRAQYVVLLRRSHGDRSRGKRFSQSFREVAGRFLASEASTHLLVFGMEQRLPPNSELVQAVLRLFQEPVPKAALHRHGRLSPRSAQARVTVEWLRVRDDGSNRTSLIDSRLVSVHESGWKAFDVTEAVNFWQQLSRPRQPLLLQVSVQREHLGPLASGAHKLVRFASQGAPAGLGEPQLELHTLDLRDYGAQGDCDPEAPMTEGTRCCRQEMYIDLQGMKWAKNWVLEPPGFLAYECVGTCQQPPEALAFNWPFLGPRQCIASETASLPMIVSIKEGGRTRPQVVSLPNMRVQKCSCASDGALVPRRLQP
Assay [4] deals with Calmodulin-1 (Homo sapiens) (UniProt P0DP23). Kind of assay: CALM1 binders on microarrays, EGTA buffer, profiling panel, biochemical, small-molecule microarray, Cy5-labelled CALM1 (AID 1111).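 Note: labelled calmodulin applied in Tris saline Tween buffer holding calcium plus EGTA and DTT.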 Conditions: Cy5-CALM1 binding fluorescence, higher = more signal.
Assay [5] has the same target. Kind of assay: calcium-bound CALM1 binders on microarrays, profiling panel, artefact control for SMM control-protein annotation, biochemical, small-molecule microarray, Cy5-labelled CALM1, plus calcium (AID 1112).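 Note: score merges spot fluorescence with signal to noise from triplicate slides.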 Conditions: Cy5-CALM1 binding fluorescence, higher = more signal.
A short description of assay [6]: small-molecule microarray binders of probe aWnt5a, primary screen, biochemical, biotinylated probe, 635/667 nm fluorescence (AID 1113).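 Note: score merges 667 nm fluorescence intensity with signal-to-noise per printed feature.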 To be noted: higher = more signal.
Assay [7] can be described thus: small-molecule microarray binders of probe aShh, primary screen, biochemical, biotinylated probe, 635/667 nm fluorescence (AID 1114).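 Note: probe is biotin-labelled aShh protein from a stem cell growth factor screen; measures binding of labelled protein to compounds printed on the slide; score merges feature fluorescence at 667 nm with signal-to-noise.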 Conditions: higher = more signal.
Assay [8] can be described thus: small-molecule microarray binders of probe aNog, primary screen, biochemical, biotinylated probe, 635/667 nm fluorescence (AID 1115).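 Note: probe is biotinylated aNog protein used at 0.15 µg/mL for 1 h at 4 C; z-score combines 667 nm fluorescence of each spot with its signal to noise.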 Conditions: higher = more signal.
The target of assay [9] is Torsin-1A-interacting protein 1 (Homo sapiens) (UniProt Q5JTV8). Kind of assay: LAP1 binders from COS7 cell lysate, primary screen, small-molecule microarray, 635/667 nm fluorescence (AID 1116). To be noted: COS7-hLAP1 lysate binding, 635 nm fluorescence, higher = more signal.
Chain of Torsin-1A-interacting protein 1 (Homo sapiens) (Q5JTV8 whole entry, looked up): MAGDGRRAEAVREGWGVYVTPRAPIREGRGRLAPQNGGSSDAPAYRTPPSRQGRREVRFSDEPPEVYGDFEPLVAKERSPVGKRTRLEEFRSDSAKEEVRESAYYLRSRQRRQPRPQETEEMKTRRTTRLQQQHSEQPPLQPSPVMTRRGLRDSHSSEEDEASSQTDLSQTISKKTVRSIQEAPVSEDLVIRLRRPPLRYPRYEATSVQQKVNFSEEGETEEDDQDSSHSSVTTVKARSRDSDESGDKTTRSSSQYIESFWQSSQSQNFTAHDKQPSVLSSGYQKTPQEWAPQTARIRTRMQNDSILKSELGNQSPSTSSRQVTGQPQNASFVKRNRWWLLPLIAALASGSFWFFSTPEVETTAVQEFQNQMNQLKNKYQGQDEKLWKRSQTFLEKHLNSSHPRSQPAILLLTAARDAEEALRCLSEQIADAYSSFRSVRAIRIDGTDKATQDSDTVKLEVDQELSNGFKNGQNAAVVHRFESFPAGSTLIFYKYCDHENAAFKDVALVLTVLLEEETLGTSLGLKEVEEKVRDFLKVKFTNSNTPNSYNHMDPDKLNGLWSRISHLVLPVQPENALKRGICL
Assay [10] has as its target Alpha-bungarotoxin (Bungarus multicinctus) (UniProt P60615). Nature of the assay: alpha-bungarotoxin binders on microarray, profiling panel, artefact control for SMM control protein annotation, biochemical, small-molecule microarray, Alexa647 label, 635/667 nm fluorescence (AID 1117). Conditions: alpha-BTX-A647 binding fluorescence, higher = more signal.
Assay [11] has as its target Albumin (Bos taurus) (UniProt P02769). Kind of assay: bovine serum albumin binders on microarray, profiling panel, artefact control for SMM control protein annotation, biochemical, small-molecule microarray, Alexa647 label, 635/667 nm fluorescence (AID 1118).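 Note: score merges 667 nm emission intensity and signal-to-noise per printed compound spot.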 Conditions: BSA-A647 binding, fluorescence 635 nm, higher = more signal.
A short description of assay [12]: small-molecule microarray binders of probe aXIP, primary screen, biochemical, NeuroSMM set, 635/667 nm fluorescence (AID 1119).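 Note: probe is the protein aXip251-270 applied at 1 µg/mL to compound-printed slides; binding of probe to printed compounds measured as 667 nm fluorescence plus signal to noise.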 Conditions: higher = more signal, called active from +8 up or from −8 down.
Assay [13] in a line: small-molecule binders of probe aNOTCH3, primary screen, biochemical, small-molecule microarray, 635/667 nm fluorescence (AID 1120).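 Note: probe is a biotin-tagged antibody raised against NOTCH3 rather than NOTCH3 protein; score merges spot fluorescence near 667 nm with spot signal to noise.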 To be noted: higher = more signal.
Assay [14] in a line: small-molecule binders of probe aNOTCH2, primary screen, biochemical, small-molecule microarray, 635/667 nm fluorescence (AID 1121).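 Note: score merges feature fluorescence read at 667 nm with its signal to noise.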 To be noted: higher = more signal.
Assay [15] has as its target Carbonic anhydrase 2 (Homo sapiens) (UniProt P00918). Kind of assay: CAII small-molecule binders, profiling panel, biochemical, small-molecule microarray, Alexa647-labelled CAII (AID 1122). To be noted: CAII-A647 binding fluorescence, higher = more signal.
A short description of assay [16]: COS7 lysate on small-molecule microarray, probe aHis, 635 nm (AID 1123).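 Note: z-score combines 667nm fluorescence intensity with signal-to-noise per printed compound spot.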 Conditions: COS7 cell lysate, fluorescence, higher = more signal.
Assay [17] in a line: compound binding in COS7 lysate, probe aLAP1, primary screen, cell lysate, small-molecule microarray (AID 1124).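 Note: lysate comes from COS7 cells expressing LAP1 and is applied at 0.3 µg/mL; score merges spot fluorescence near 667 nm with signal-to-noise over triplicate slides.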 Conditions: probe aLAP1, fluorescence, higher = more signal.
The test system of assay [18] is Sam68 (KHDRBS1). Kind of assay: Sam68 small-molecule binders, primary screen, biochemical, small-molecule microarray, 635 nm fluorescence (AID 1125).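 Note: score merges 667 nm channel intensity with signal to noise over triplicate slides.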 Conditions: small-molecule microarray binding, higher = more signal.
In assay [19] the test system is Chordin-like protein 2 (CHRDL2). Nature of the assay: CHRDL2 small-molecule binders, primary screen, biochemical, small-molecule microarray, 635 nm fluorescence (AID 1126).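 Note: printed compound slides probed with Chrdl2 protein at 4 µg/mL for 1 h at 4 C; score merges 667 nm emission intensity with signal to noise over three replicate slides.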 To be noted: small-molecule microarray binding, fluorescence 635 nm; higher = more signal.
The target in assay [20] is Concanavalin-A (Canavalia ensiformis) (UniProt P02866). Kind of assay: ConA small-molecule binders, primary screen, artefact control for SMM control protein annotation, biochemical, small-molecule microarray, Alexa647 label, 635 nm (AID 1127).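 Note: z combines 667 nm emission intensity with signal-to-noise across three replicate slides.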 Conditions: ConA-A647 binding fluorescence, higher = more signal.
Chain of Concanavalin-A (Canavalia ensiformis) (P02866 whole entry, looked up): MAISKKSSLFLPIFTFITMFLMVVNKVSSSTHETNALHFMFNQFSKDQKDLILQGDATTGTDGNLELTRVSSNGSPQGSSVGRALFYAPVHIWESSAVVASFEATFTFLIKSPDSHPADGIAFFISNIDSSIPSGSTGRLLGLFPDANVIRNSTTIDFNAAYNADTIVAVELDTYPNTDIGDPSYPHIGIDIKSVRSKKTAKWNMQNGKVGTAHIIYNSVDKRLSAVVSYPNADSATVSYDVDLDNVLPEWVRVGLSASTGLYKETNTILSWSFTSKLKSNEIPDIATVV

Chain of Albumin (Bos taurus) (P02769 whole entry, looked up): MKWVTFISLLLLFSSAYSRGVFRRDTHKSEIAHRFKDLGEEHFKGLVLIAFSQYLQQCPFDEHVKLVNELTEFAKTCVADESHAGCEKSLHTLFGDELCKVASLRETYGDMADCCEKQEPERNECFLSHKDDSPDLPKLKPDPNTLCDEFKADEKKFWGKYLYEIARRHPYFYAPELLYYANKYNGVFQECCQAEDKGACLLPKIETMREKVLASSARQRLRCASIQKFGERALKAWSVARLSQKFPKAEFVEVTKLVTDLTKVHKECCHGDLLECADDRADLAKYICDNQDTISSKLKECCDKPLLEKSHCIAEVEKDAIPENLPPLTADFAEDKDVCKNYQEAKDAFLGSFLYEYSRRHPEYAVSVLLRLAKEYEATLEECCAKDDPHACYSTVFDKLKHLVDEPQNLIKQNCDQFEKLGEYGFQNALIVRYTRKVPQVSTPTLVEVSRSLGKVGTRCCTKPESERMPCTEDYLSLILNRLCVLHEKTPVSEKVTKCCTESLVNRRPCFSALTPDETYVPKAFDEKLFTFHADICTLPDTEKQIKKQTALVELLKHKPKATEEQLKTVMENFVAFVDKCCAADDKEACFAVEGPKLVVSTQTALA
Chain of Alpha-bungarotoxin (Bungarus multicinctus) (P60615 whole entry, looked up): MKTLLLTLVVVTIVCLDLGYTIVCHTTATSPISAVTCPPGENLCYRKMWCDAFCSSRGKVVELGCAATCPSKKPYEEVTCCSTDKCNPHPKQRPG

As for `C[N+](C)(C)CCCC[C@@H]1NC(=O)[C@@H]2C[C@H](C(=O)O)[C@H](c3cccc(OCCO)c3)N2C1=O`, the composite z-score is 0.17 in [1]; -0.8 in assay [3]; -0.705 in assay [4]; 0.417 in [5]; -0.276 in assay [6]; -0.0681 in assay [7]. In addition, the composite z-score in assay [8] was -0.326; in assay [9], -0.0851; in assay [10], -1.03; in [11], -1.33; in assay [13] it was -0.324; in assay [14], 0.0022. The composite z-score in assay [15] was 0.49; in assay [16], 0.64; in [17], 0.303; in assay [18], -0.0913; in assay [19] it was 0.451; in assay [20], 1.02. The same compound came in with a z-score in assay [2] of -0.208. Besides, the composite Z-score in assay [12] is 1.31 (inactive).

`COC(=O)[C@@]1(Cc2ccccc2N=[N+]=[N-])N=C(c2ccc(OCCCO)cc2)O[C@H]1c1ccccc1`: the composite z-score in [1] was 1.34; in assay [3], -0.319; in assay [4], 0.694; in assay [5] it was 0.278; in assay [6], 0.0136; in [7], 0.0121. Also, the composite z-score is -0.466 in assay [8]; 1.37 in [9]; 0.873 in assay [10]; 0.371 in [11]; -0.0377 in [13]; -0.0563 in assay [14]. Also, the composite z-score in assay [15] is 0.593; in assay [16] it was 1.28; in assay [17] it was 0.156; in assay [18] it was 1.16; in [19] it was -0.608; in assay [20], 1.11. Besides, in assay [2], the z-score is -3.38. In addition, the composite Z-score in assay [12] was 0.17 (inactive).

Consider `COCCOC(=O)N1C(=O)[C@@]2(c3cc(C#CC4(O)CCCCCC4)ccc31)[C@H](C(=O)N1CCc3cc(OC)c(OC)cc3C1)[C@H]1C(=O)O[C@H](c3ccccc3)[C@H](c3ccccc3)N1[C@@H]2c1ccccc1OCCO`, for which the composite z-score in [1] was 1.04; in [3], 1.17; in assay [4], 1.02; in assay [5] it was -0.386; in assay [6], 0.205; in assay [7], 0.261. In addition, the composite z-score in assay [8] is 0.0158; in assay [9] it was 0.447; in assay [10] it was 1.46; in assay [11], -0.499; in assay [13], 0.382; in [14], 0.0521. Besides, the composite z-score in assay [15] was 0.435; in assay [16], 0.29; in assay [17] it was 0.221; in assay [18], 1.29; in assay [19], 1.02; in assay [20], 1.17. Moreover, the z-score in [2] was -2.18. Further, the composite Z-score in [12] was 0.141 (inactive).

With `CC(C)NC(=O)[C@@]1(Cc2ccccc2I)c2ccccc2C(=O)N(Cc2ccccc2C(F)(F)F)[C@H]1c1ccc(CO)cc1`, the composite z-score was -0.358 in assay [1]; -0.0083 in [3]; 0.503 in [4]; 0.377 in [5]; -0.096 in [6]; -0.012 in [7]. Moreover, the composite z-score in [8] amounted to 0.647; in assay [9], 0.506; in assay [10], 0.565; in [11], 0.263; in assay [13] it was 0.059; in assay [14] it was 0.0509. Also, the composite z-score in [15] was found to be 0.71; in assay [16] it was 1.47; in assay [17] it was 0.896; in assay [18], 0.63; in assay [19], 0.107; in assay [20], 0.548. The z-score in assay [2] was -1.47. Further, the composite Z-score in [12] is 0.0307 (inactive).

For `COCCCNC(=O)[C@@]1(Cc2ccccc2CN=[N+]=[N-])N=C(c2ccc(OCCCO)cc2)O[C@H]1c1ccccc1N=[N+]=[N-]`, the composite z-score is -0.0639 in [1]; 0.0652 in assay [3]; 1.56 in assay [4]; 1 in assay [5]; 0.0388 in assay [6]; 0.291 in assay [7]. In addition, the composite z-score was -0.675 in assay [8]; 0.785 in assay [9]; 1.48 in assay [10]; 0.778 in assay [11]; 0.303 in [13]; 0.168 in assay [14]. In addition, the composite z-score in assay [15] was 0.421; in assay [16], 2.43; in [17], 0.656; in assay [18], 1.02; in [19], -0.379; in assay [20] it was 1.04. For the same compound, the z-score in assay [2] was -2.3. The composite Z-score in assay [12] is 0.397 (inactive).

Values taken from PubChem BioAssay.
